Reference: PubChem BioAssay (Tox21)
Results filed as inconclusive are left out. Calls of active or inactive are those of the source. Unless noted, the call rests on the fitted dose curve; in most records, active means well fitted curve in the direction sought with a large enough effect in the repeat runs; inconclusive means weak or mixed curves; inactive means no such curve, though single readings can be large; an effect the other way counts as inactive or inconclusive.

Key:
[1] = target: Thyrotropin receptor (Homo sapiens) (UniProt P16473); experiment: qHTS assay to identify small molecule antagonists of the thyroid stimulating hormone receptor (TSHR) signaling pathway (AID 1259385; calls by dose curve; further: nearly all actives have a fitted effect of over 20% in size)
Method in brief: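 Antagonist mode: compound-treated TSHR-expressing HEK293 cells were stimulated with 1.5 ng/mL TSH (final) in presence of Ro20-1724 for 30 min at RT. HTRF cAMP detection after 1 h; each compound tested at 15 concentrations, triplicate.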

[2] = qHTS assay to identify small molecule agonists of the estrogen receptor alpha (ER-alpha) signaling pathway in the presence of an antagonist - cell viability counter screen (AID 1259386);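 further: series mostly up to about 92 µM; cells exposed to compounds for 22 h at 37 °C before the viability read; nearly all actives have a fitted effect of over 30% in size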
Method in brief: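 Using estrogen-depleted VM7Luc4E2 cells, the 15-concentration compound series was applied together with 10.0nM ICI-182,780 and incubated 22hr at 37C/5% CO2. Cell viability was then scored by CellTiter-Fluor.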

[3] = target: Progesterone receptor (Homo sapiens) (UniProt P06401); experiment: qHTS assay to identify small molecule agonists of the progesterone receptor (PR) signaling pathway (AID 1346784; calls by dose curve; further: nearly all actives have a fitted effect of over 30% in size)
Method in brief: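 Seed PR-UAS-bla HEK 293T cells (2% charcoal-stripped FBS), incubate 6 hr at 37C; add compounds in DMSO, 16 hr at 37C; add LiveBLAzer B/G substrate, 2 hr RT; read fluorescence intensity.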

[4] = target: Progesterone receptor (Homo sapiens) (UniProt P06401); experiment: qHTS assay to identify small molecule antagonists of the progesterone receptor (PR) signaling pathway (AID 1346795; active means well fitted inhibition curve with a large enough effect in the signal ratio in the repeat runs, not every such curve was filed as active; the % refers to the signal ratio)
Method in brief: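 Screening used a GripTite HEK293T line with PR-responsive UAS-beta-lactamase. Cells were challenged with compound in the presence of 1 nM R5020 final for 16 hr at 37C; B/G FRET substrate, 2 hr room temperature, fluorescence.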

[5] = qHTS assay to identify small molecule antagonists of the progesterone receptor (PR) signaling pathway - cell viability counter screen (AID 1346798); further: series mostly up to about 92 µM; nearly all actives have a fitted effect of over 50% in size
Method in brief: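 Measures cytotoxicity in parallel with the PR antagonist reporter read: HEK293T PR-UAS-bla cells get compound and R5020 for 16 hr, and remaining viable cells are quantified by CellTiter-Glo luminescence.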

[6] = qHTS assay to identify small molecule agonists of the progesterone receptor (PR) signaling pathway - cell viability counter screen (AID 1346799; calls by dose curve; further: nearly all actives have a fitted effect of over 45% in size)
Method in brief: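 Using the same plates as the PR reporter screen, HEK293T PR-UAS-bla cells received compounds for 16 hr at 37C and were then lysed with CellTiter-Glo; luminescence was read 30 min later at room temperature.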

[7] = qHTS assay to identify small molecule antagonists of the TGF-beta/Smad signaling pathway - cell viability counter screen (AID 1346824); further: nearly all actives have a fitted effect of over 50% in size
Method in brief: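 Cytotoxicity counter-screen run in the same wells as the beta-lactamase Smad reporter read: CellTiter-Glo luminescence after 30 min at room temperature. HEK 293T SBE-bla cells had 5 hr compound exposure at 37 C with TGF-beta1 (0.25 ng/mL stock).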

[8] = qHTS assay to identify small molecule agonists of the TGF-beta/Smad signaling pathway - cell viability counter screen (AID 1346829); further: top concentration of the series differs between compounds; nearly all actives have a fitted effect of over 45% in size
Method in brief: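 HEK 293T SBE-bla line, 5 hr compound exposure at 37 C, multiplexed CellTiter-Glo viability read by luminescence.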

[9] = qHTS assay to identify small molecule agonists of the TGF-beta/Smad signaling pathway (AID 1346859; active means well fitted activation curve with a large enough effect in the signal ratio in the repeat runs, not every such curve was filed as active; the % refers to the signal ratio; further: series mostly up to about 77 µM)
Method in brief: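 Beta-lactamase reporter activity downstream of Smad binding elements was measured in stably transfected HEK 293T cells; compounds were incubated for 5 hr, substrate for 2 hr at room temperature.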

[10] = target: Thyrotropin-releasing hormone receptor (Homo sapiens) (UniProt P34981); experiment: qHTS assay to identify small molecule antagonists of the thyrotropin-releasing hormone receptor (TRHR) signaling pathway (AID 1346877; active means well fitted inhibition curve with a large enough effect in the repeat runs, not every such curve was filed as active; further: series mostly up to about 51 µM)
Method in brief: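 Calcium signal in dye-loaded TRHR/HEK293 cells; compounds added 5 min before TRH (1 nM final); fluorescence monitored 3 min at 1 s steps.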

[11] = target: Thyrotropin-releasing hormone receptor (Homo sapiens) (UniProt P34981); experiment: qHTS assay to identify small molecule agonists of the thyrotropin-releasing hormone receptor (TRHR) signaling pathway (AID 1346891; calls by dose curve;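 further: HEK293 cells expressing TRHR with calcium dye readout; series mostly up to about 58 µM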)
Method in brief: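 Overnight-plated (18 h, 37 °C, 5% CO2) TRHR-Hek293 cells; 2 h calcium dye at 37 °C; compound in DMSO; 3-min kinetic fluorescence read.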

[12] = Human pregnane X receptor (PXR) small molecule agonists, qHTS cell viability counter screen (AID 1346977); further: nearly all actives have a fitted effect of over 50% in size
Method in brief: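 After a 5hr pre-incubation, PXR-Luc HepG2 cells received compounds plus positive control in DMSO and were kept 24hr at 37C. Cell viability was quantified by fluorescence from CellTiter-Fluor added for the final hour.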

[13] = Caspase-3/7 induction in HepG2 cells by small molecules, qHTS assay (AID 1346978); further: nearly all actives have a fitted effect of over 15% in size
Method in brief: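 Caspase-3/7 induction was measured by Caspase-Glo 3/7 luminescence (30 min, room temperature) after a 17 hr compound exposure of wild-type HepG2 cells seeded at 2,000 per well and pre-incubated 5 hr.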

[14] = Caspase-3/7 induction in CHO-K1 cells by small molecules, qHTS cell viability counter screen (AID 1346979); further: nearly all actives have a fitted effect of over 35% in size
Method in brief: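 Multiplexed with Caspase-Glo 3/7 in CHO-K1 cells, this counter screen added CellTiter-Fluor after 16hr of compound exposure and recorded fluorescence 1hr later.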

[15] = Caspase-3/7 induction in CHO-K1 cells by small molecules, qHTS assay (AID 1346980); further: nearly all actives have a fitted effect of over 15% in size
Method in brief: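 Luminescent Caspase-Glo 3/7 read (30min, room temperature) quantified apoptosis induction. Cells were wild-type CHO-K1, treated with compound for 17hr at 37 C and 5% CO2.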

[16] = Caspase-3/7 induction in HepG2 cells by small molecules, qHTS cell viability counter screen (AID 1346981); further: series mostly up to about 92 µM; nearly all actives have a fitted effect of over 30% in size
Method in brief: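 After a 5-hr attachment period at 37 C and 5% CO2, wild-type HepG2 cells received compounds in DMSO. Sixteen hours later CellTiter-Fluor was dispensed and the fluorescent signal quantified after a further hour.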

[17] = target: Nuclear receptor subfamily 1 group I member 2 (Homo sapiens) (UniProt O75469); experiment: Human pregnane X receptor (PXR) small molecule agonists, qHTS assay (AID 1346982); further: nearly all actives have a fitted effect of over 35% in size
Method in brief: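 Tox21 qHTS; PXR-Luc HepG2; compounds pinned from DMSO; 24 hr, 37 C; ONE-Glo luciferase detection, 30 min room temperature.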

[18] = target: Nuclear receptor subfamily 1 group I member 2 (Homo sapiens) (UniProt O75469); experiment: CYP3A4 induction through human pregnane X receptor (PXR) by small molecules, qHTS assay (AID 1346984); further: nearly all actives have a fitted effect of over 40% in size
Method in brief: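 Cells (DPX-2; HepG2 with PXR element plus CYP3A4-promoter luciferase) settled 5hr, then were treated 24hr at 37C. A 3hr, 3uM-final Luciferin-IPA step preceded luminescence measurement with One-Glo.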

[19] = target: Nuclear receptor subfamily 1 group I member 2 (Homo sapiens) (UniProt O75469); experiment: Human pregnane X receptor (PXR) activation by small molecules, qHTS assay (AID 1346985); further: nearly all actives have a fitted effect of over 40% in size
Method in brief: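 DPX-2 cells (HepG2 co-transfected with a PXR response element and a CYP3A4-promoter luciferase construct) were seeded at 2,000 per well, rested 5 hr at 37C, then exposed to DMSO-dissolved compounds for 24 hr. Activation was read as luciferase luminescence.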

[20] = target: Nuclear receptor subfamily 1 group I member 2 (Rattus norvegicus) (UniProt Q9R1A7); experiment: Rat pregnane X receptor (rPXR) activation by small molecules, qHTS assay (AID 1346983); details: rPXR luciferase reporter cells, One-Glo luminescence, 24 h; stronger effect = higher value; further: nearly all actives have a fitted effect of over 20% in size
Method in brief: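 Luminescent readout (One-Glo luciferase, 30 min room temperature) followed 24 hr compound treatment at 37 C of rPXR cells plated 2,000 per well and preincubated 5hr; qHTS format with compounds delivered in DMSO.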
On the % scale 0 is the no-effect control and ±100 the full control effect.

Sequence of Thyrotropin receptor (Homo sapiens) (P16473 whole entry, looked up): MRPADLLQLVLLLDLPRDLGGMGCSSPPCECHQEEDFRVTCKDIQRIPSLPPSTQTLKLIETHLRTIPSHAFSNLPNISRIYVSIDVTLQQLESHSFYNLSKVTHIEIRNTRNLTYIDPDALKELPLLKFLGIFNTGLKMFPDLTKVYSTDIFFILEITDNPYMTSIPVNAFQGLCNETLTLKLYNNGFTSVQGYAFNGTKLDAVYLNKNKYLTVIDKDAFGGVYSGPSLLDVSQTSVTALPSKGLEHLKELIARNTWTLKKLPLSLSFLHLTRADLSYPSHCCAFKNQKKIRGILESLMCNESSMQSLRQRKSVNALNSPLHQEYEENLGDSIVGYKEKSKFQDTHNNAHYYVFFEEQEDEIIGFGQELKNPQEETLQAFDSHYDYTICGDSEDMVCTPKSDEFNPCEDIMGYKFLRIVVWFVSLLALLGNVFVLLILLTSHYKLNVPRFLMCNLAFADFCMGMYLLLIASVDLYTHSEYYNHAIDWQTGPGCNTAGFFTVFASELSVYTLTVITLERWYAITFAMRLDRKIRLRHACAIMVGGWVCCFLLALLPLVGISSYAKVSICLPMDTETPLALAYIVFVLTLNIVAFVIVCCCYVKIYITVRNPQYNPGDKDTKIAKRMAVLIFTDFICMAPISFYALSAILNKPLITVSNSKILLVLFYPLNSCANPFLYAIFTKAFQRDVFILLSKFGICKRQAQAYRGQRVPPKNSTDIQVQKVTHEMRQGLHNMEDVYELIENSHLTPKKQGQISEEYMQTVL
Sequence of Thyrotropin-releasing hormone receptor (Homo sapiens) (P34981 whole entry, looked up): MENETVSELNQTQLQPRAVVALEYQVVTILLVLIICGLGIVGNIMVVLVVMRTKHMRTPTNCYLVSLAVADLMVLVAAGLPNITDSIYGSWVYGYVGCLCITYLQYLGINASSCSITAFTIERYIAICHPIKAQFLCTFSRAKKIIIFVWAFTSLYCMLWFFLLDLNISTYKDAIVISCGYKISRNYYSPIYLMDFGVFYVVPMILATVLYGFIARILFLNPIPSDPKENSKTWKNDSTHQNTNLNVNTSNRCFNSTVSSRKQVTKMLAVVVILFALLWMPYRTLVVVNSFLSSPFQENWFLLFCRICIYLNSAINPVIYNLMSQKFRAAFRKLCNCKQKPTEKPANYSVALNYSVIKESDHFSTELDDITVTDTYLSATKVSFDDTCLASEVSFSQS
Sequence of Progesterone receptor (Homo sapiens) (P06401 whole entry, looked up): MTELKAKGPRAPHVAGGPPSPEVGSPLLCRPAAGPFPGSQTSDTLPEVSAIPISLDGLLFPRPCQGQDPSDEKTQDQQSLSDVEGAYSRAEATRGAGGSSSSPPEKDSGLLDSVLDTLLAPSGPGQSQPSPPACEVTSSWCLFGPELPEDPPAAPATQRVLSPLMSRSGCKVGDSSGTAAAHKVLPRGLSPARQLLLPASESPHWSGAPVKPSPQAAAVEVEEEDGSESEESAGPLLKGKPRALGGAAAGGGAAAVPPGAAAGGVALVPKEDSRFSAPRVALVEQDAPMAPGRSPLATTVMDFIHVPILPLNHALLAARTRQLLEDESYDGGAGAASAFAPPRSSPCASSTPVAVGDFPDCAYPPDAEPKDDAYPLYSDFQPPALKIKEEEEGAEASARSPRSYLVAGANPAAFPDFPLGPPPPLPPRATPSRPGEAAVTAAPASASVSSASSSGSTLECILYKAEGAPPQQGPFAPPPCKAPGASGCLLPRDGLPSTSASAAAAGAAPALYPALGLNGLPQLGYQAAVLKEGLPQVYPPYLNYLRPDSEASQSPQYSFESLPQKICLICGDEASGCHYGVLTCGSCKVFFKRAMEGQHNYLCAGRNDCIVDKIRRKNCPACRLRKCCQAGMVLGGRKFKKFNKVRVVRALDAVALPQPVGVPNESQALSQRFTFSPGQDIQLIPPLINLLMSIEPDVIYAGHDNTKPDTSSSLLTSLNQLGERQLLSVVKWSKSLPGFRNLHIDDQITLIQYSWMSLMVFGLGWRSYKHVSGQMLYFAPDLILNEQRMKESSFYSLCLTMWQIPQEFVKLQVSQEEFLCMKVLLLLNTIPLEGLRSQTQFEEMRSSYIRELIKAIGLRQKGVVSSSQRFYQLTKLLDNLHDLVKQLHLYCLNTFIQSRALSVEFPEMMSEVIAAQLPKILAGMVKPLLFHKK
Sequence of Nuclear receptor subfamily 1 group I member 2 (Homo sapiens) (O75469 whole entry, looked up): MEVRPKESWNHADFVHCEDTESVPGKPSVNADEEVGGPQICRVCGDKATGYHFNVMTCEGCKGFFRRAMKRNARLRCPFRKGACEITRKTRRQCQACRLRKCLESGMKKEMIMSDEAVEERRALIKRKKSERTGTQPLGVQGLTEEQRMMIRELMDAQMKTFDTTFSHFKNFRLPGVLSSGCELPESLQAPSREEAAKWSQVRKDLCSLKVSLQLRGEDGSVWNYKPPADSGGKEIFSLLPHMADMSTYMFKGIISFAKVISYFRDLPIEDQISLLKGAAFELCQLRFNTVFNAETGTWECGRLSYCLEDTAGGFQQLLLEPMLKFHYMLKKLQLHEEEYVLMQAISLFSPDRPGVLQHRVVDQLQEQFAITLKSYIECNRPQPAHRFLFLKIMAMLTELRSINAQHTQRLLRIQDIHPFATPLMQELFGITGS
Sequence of Nuclear receptor subfamily 1 group I member 2 (Rattus norvegicus) (Q9R1A7 whole entry, looked up): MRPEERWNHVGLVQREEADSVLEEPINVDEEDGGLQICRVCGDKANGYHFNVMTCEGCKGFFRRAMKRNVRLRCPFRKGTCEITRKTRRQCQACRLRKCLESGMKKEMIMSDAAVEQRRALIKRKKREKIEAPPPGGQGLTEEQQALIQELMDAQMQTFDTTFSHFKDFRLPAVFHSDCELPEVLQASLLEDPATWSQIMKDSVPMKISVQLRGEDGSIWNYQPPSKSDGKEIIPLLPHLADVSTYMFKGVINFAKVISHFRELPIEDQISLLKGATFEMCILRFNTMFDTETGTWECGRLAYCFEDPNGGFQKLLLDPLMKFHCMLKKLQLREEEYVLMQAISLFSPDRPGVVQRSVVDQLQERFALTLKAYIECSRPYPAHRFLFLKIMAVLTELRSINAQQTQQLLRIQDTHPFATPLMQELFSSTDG

COCCOCCOCCOCCO
inactive: outcome [1] | Potency [2] | Potency [3] | Potency [4] | Potency [5] | Potency [6] | outcome [7] | outcome [8] | outcome [9] | outcome [10] | outcome [11] | Potency [12] | Potency [13] | Potency [14] | outcome [15] | Potency [16]

C[C@@H](O)[C@H]1C(=O)N2C(C(=O)O)=C(SCCN=CN)C[C@H]12
inactive: outcome [1] | Potency [2] | Potency [3] | Potency [4] | Potency [5] | Potency [6] | outcome [7] | outcome [8] | outcome [9] | outcome [10] | outcome [11] | Potency [12] | Potency [13] | Potency [14] | outcome [15] | Potency [16] | Potency [17] | Potency [18] | Potency [19]

COc1ccc(OC)c(Cl)c1
inactive: outcome [1] | Potency [2] | Potency [3] | Potency [4] | Potency [5] | Potency [6] | outcome [7] | outcome [8] | outcome [9] | outcome [10] | outcome [11] | Potency [12] | Potency [13] | Potency [14] | outcome [15] | Potency [16] | Potency [17]

CC(C)(C)NC(N)=O
inactive: outcome [1] | Potency [2] | Potency [3] | Potency [4] | Potency [5] | Potency [6] | outcome [7] | outcome [8] | outcome [9] | outcome [10] | outcome [11] | Potency [12] | Potency [13] | Potency [14] | outcome [15] | Potency [16]

CCC(CC)CO
inactive: outcome [1] | Potency [2] | Potency [3] | Potency [4] | Potency [5] | Potency [6] | outcome [7] | outcome [8] | outcome [9] | outcome [10] | outcome [11] | Potency [12] | outcome [15] | Potency [16]

Nc1ncnc(Nc2ccccc2)n1
inactive: outcome [1] | Potency [2] | Potency [3] | Potency [4] | Potency [5] | Potency [6] | outcome [7] | outcome [8] | outcome [9] | outcome [10] | outcome [11] | Potency [13] | Potency [14] | outcome [15] | Potency [16] | Potency [17] | Potency [18] | Potency [19]

CCCCOCCOC(=O)COc1nc(Cl)c(Cl)cc1Cl
inactive: outcome [1] | Potency [2] | Potency [3] | Potency [4] | Potency [5] | Potency [6] | outcome [7] | outcome [8] | outcome [9] | outcome [10] | Potency [12] | Potency [13] | Potency [14] | Potency [16]

CCN1CCc2nc(N)oc2CC1
inactive: outcome [1] | Potency [2] | Potency [3] | Potency [4] | Potency [5] | Potency [6] | outcome [7] | outcome [8] | outcome [9] | outcome [10] | outcome [11] | Potency [13] | Potency [14] | outcome [15] | Potency [16] | Potency [17] | max activation [20] -5.4% | Potency [18] | Potency [19]

O=C1CCCC(=O)O1
inactive: outcome [1] | Potency [2] | Potency [3] | Potency [4] | Potency [5] | Potency [6] | outcome [7] | outcome [8] | outcome [9] | outcome [10] | outcome [11] | Potency [13] | Potency [14] | outcome [15] | Potency [16] | Potency [17]

O=C1CC(c2ccc(Cl)cc2)CC(=O)N1
inactive: outcome [1] | Potency [2] | Potency [3] | Potency [4] | Potency [5] | Potency [6] | outcome [7] | outcome [8] | outcome [9] | outcome [10] | outcome [11] | Potency [12] | Potency [13] | outcome [15] | Potency [16] | Potency [17]

CCCCCCCCCCCCCC
inactive: outcome [1] | Potency [2] | Potency [3] | Potency [4] | Potency [5] | Potency [6] | outcome [7] | outcome [8] | outcome [9] | outcome [10] | outcome [11] | Potency [12] | Potency [13] | Potency [14] | Potency [17]

COc1cc2c(cc1OC)C(=O)CC2
inactive: outcome [1] | Potency [2] | Potency [3] | Potency [4] | Potency [5] | Potency [6] | outcome [7] | outcome [8] | outcome [9] | outcome [11] | Potency [12] | Potency [13] | Potency [14] | outcome [15] | Potency [16] | Potency [17]

C[C@H](CCC(=O)O)[C@H]1CC[C@H]2[C@@H]3C(=O)C[C@@H]4CC(=O)CC[C@]4(C)[C@H]3CC(=O)[C@]12C
inactive: outcome [1] | Potency [2] | Potency [3] | Potency [4] | Potency [5] | Potency [6] | outcome [7] | outcome [8] | outcome [9] | outcome [11] | Potency [12] | Potency [13] | Potency [14] | outcome [15] | Potency [16] | Potency [17] | max activation [20] -0.558% | Potency [18] | Potency [19]

CC(=O)CCCCn1c(=O)c2c(ncn2C)n(C)c1=O
inactive: outcome [1] | Potency [2] | Potency [3] | Potency [4] | Potency [5] | Potency [6] | outcome [7] | outcome [8] | outcome [9] | outcome [10] | outcome [11] | Potency [12] | Potency [13] | Potency [14] | outcome [15] | Potency [16] | Potency [17] | max activation [20] -1.72% | Potency [18] | Potency [19]

O=C(O)CCSSCCC(=O)O
inactive: outcome [1] | Potency [2] | Potency [3] | Potency [4] | Potency [5] | Potency [6] | outcome [7] | outcome [8] | outcome [9] | outcome [10] | outcome [11] | Potency [12] | Potency [13] | Potency [14] | outcome [15] | Potency [16]
